Screens as filed in PubChem BioAssay.
The list is not random: actives were taken first. Their share in the collection is about 1.9%.
PLCg1 inh: PLC-gamma1 enzyme inhibitors, primary screen, biochemical, fluorescence, purified enzyme; 1-phosphatidylinositol 4,5-bisphosphate phosphodiesterase gamma-1 (Homo sapiens), P19174; fluorogenic substrate; inhibition, % at 12.2 µM; 370,000 compounds, 0.84% hits; in the data active means inhibition above about 9.5%
PLC-beta3 inh: human PLC-beta3 inhibitors, primary screen, biochemical, fluorescence. 1-phosphatidylinositol 4,5-bisphosphate phosphodiesterase beta-3 (Homo sapiens), Q01970. Purified PLC-beta3, fluorogenic substrate. inhibition, % at 12.2 µM. 370,000 compounds, 0.18% hits; in the data active means inhibition above about 11%;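 further: 0% = median of compound wells on plate and 100% = full blocker control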
bovine MsrA act: bovine MsrA enzyme activators, primary screen, biochemical, absorbance, HTS; Methionine sulfoxide reductase A (Bos taurus); purified bovine MsrA, absorbance read-out; activation, % at 10.6 µM; 360,000 compounds, 0.3% hits; AID 602163, 2012; in the data active means activation above about 7.5%;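 further: 0% = vehicle and 100% = reference activator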
MsrA inhibitor: bovine MsrA enzyme inhibitors, primary screen, biochemical, absorbance, HTS; purified bovine MsrA, absorbance read-out; inhibition, % at 15.5 µM; 360,000 compounds, 0.75% hits; AID 651718, 2012;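 further: 0% = vehicle wells with enzyme and 100% = reference inhibitor wells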
MsrA conf: bovine MsrA inhibitors, retest, confirmation, biochemical, absorbance, HTS; shares compounds with MsrA inhibitor; purified bovine MsrA, absorbance read-out; inhibition, % at 15.5 µM; 2,300 compounds, 41% hits;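 further: coupled to thioredoxin reductase with NADPH and selenocystamine and DMSO as substrate; 0% = vehicle only and 100% = full effect of reference inhibitor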
Numbers without * were called inactive. Unless noted, no stated cut-off is given here; in the data, active means inhibition above about 4.5%; inactive means the rest.

What do the screens show for `CC1(C)CC(=O)c2sc(NC(=O)CN3CCCCC3)nc2C1`?
PLCg1 inh: 0.8; PLC-beta3 inh: 3.5; bovine MsrA act: 0.7; MsrA inhibitor: 5.2*; MsrA conf: 2.7

Results for CC(C)CNC(=O)C1(C)CCCN1C(=O)c1ccc2c(c1)CCO2 (stereo unspecified) ?
PLCg1 inh: -1.5; PLC-beta3 inh: -1.8; bovine MsrA act: -1.4; MsrA inhibitor: 0.4

What do the screens show for `Cc1cccc(C)c1NC(=O)[C@@H]1CC(=O)O[C@@H]1c1ccccc1`?
PLCg1 inh: -1.1; PLC-beta3 inh: 0.7

Results for O=C(CN1C(=O)S/C(=C\c2cccs2)C1=O)Nc1ccc(C(=O)O)c(O)c1 ?
PLCg1 inh: 2.1; PLC-beta3 inh: -3.9; bovine MsrA act: -5.2; MsrA inhibitor: 5.3*; MsrA conf: 6.0*

Results for CCOC(=O)C1=C(C(=O)OCC)C2N(Cc3ccc(Br)cc3)c3ccccc3[C@@]23C[C@@H](C(=O)OC)N(S(=O)(=O)c2ccc(OC)cc2)C3=N1 (stereo partly specified) ?
PLCg1 inh: -14.2; PLC-beta3 inh: -20.5; MsrA inhibitor: 0.5

How did C=CCc1c(C)nc(C)nc1N/N=C/c1ccc([N+](=O)[O-])cc1 do in these assays?
PLCg1 inh: 2.3; PLC-beta3 inh: 0.2; bovine MsrA act: -3.7; MsrA inhibitor: 7.0*; MsrA conf: 4.5

How did O=C1c2ccccc2C(Nc2ccc(Cl)cn2)N1Cc1ccccc1 (stereo unspecified) do in these assays?
PLCg1 inh: 1.9; PLC-beta3 inh: -4.6; bovine MsrA act: -5.7; MsrA inhibitor: 0.9

What do the screens show for `CCCn1c(O)c(N=NC(=O)c2ccco2)c2ccccc21`?
PLCg1 inh: 1.5; PLC-beta3 inh: 2.4; bovine MsrA act: -1.4; MsrA inhibitor: 4.7*; MsrA conf: 5.3*

Results for O=C(Cc1ccc(NC(=O)C2CCCN(C(=O)c3ccccc3)C2)cc1)Nc1cccc(C(=O)N2CCCCC2)c1 (stereo unspecified) ?
PLCg1 inh: 6.5; PLC-beta3 inh: 3.9; MsrA inhibitor: -1.0

What do the screens show for `O=C(N/N=C/c1cnc(N2CCOCC2)s1)c1ccccc1`?
PLCg1 inh: -53.9; PLC-beta3 inh: -70.7; bovine MsrA act: -7.2; MsrA inhibitor: 5.2*; MsrA conf: 5.1*

Results for O=C(N/N=C/c1ccc(OC2CSC2)cc1)c1ccccc1 ?
PLCg1 inh: 6.8; PLC-beta3 inh: 6.7; bovine MsrA act: 1.2; MsrA inhibitor: 1.7

How did Cc1ccc(CNC(=O)[C@@H](Cc2ccccc2)NC(=O)[C@H]2O[C@@H](n3ccc(N)nc3=O)[C@H](O)[C@@H]2O)o1 do in these assays?
PLCg1 inh: 0.5; PLC-beta3 inh: -0.3; MsrA inhibitor: 2.1

What do the screens show for `O=[N+]([O-])c1cc(/C=N/Nc2nc3ccccc3[nH]2)c(O)cc1O`?
PLCg1 inh: 47.8*; PLC-beta3 inh: 3.8; MsrA inhibitor: 5.7*; MsrA conf: 5.0*

Results for O=C(N/N=C/c1sc(N2CCOCC2)nc1-c1ccccc1)c1ccc(O)cc1 ?
PLCg1 inh: -205.4; PLC-beta3 inh: -209.8; bovine MsrA act: -5.0; MsrA inhibitor: 16.7*; MsrA conf: 10.4*

Results for CC1(C)CC(=O)c2sc(NS(=O)(=O)c3ccc(F)cc3)nc2C1 ?
PLCg1 inh: -0.6; PLC-beta3 inh: 0.0; bovine MsrA act: -9.2; MsrA inhibitor: 5.3*; MsrA conf: 3.0

How did Cc1cc(N2CCN(Cc3ccccc3)CC2)n2nc(C)c(-c3ccccc3)c2n1 do in these assays?
PLCg1 inh: -15.6; PLC-beta3 inh: -23.6; bovine MsrA act: -3.1; MsrA inhibitor: -0.4

What do the screens show for `CCOC(=O)C1CCN(CC(O)COc2ccc(C(C)(C)C)cc2)CC1` (stereo unspecified)?
PLCg1 inh: -0.2; PLC-beta3 inh: 3.0; bovine MsrA act: 1.3; MsrA inhibitor: -1.7

How did N#Cc1cccc(NC(=O)OC2CC3CC2[C@H]2CCCCN2[C@H]3Cc2ccccc2)c1 (stereo partly specified) do in these assays?
PLCg1 inh: 1.8; PLC-beta3 inh: -1.6

What do the screens show for `CCCN1CCCc2cc(CN)ccc21`?
PLCg1 inh: -56.4; PLC-beta3 inh: -85.6; bovine MsrA act: -6.2; MsrA inhibitor: 16.0*; MsrA conf: -0.7

How did Cn1c(O)c(N=NC(=O)CNC(=O)c2cccnc2)c2ccccc21 do in these assays?
PLCg1 inh: -0.3; PLC-beta3 inh: -6.0; bovine MsrA act: -2.4; MsrA inhibitor: 4.7*; MsrA conf: 1.8
